# Experimental data from PubChem BioAssay (NCI).
# Values joined by “and” are separate entries in the source; they are usually repeats but may differ in a detail not shown here. Equal values may be shown once. The panel holds about 83,000 compounds, 20% with a hit somewhere; the sample as a whole holds those more often.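 The test compound was applied at a single concentration to cells in 96-well plates for 48 hours, and percent growth was recorded.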 Unmarked numbers belong to inactive results. Active and inactive are the calls of the source.
# System: MCF7 breast
# Experiment: NCI-60 one-dose screen, 48 h (100 = growth as untreated, 0 = no growth, -100 = all killed)
# Settings: 10 µM unless noted
# Experimental: Growth inhibition of the MCF7 human tumor cell line is measured as a screen for anti-cancer activity. Cells are grown in 96 well plates and exposed to the test compound for 48 hours. Compounds are tested at a single concentration, which is 10^-5 M for most compounds. The reported endpoint is percent growth (GI% or GIPRCNT), where numbers from 0 - 100% represent growth inhibition, and numbers from -100% - 0 represent cell death. For example, a value of 40 represents 60% growth inhibition. A value of 0 means no net growth occurred over the course of the experiment. A value of -40 indicates 40% of cells at the beginning of the experiment died by the end of the experiment. A value of -100 means all cells are dead at the end of the experiment.
# NCI-60 Human Tumor Cell Lines Screen was performed using the standard one-dose NCI protocol, which is described in more detail at https://dtp.cancer.gov/discovery_development/nci-60/default.htm.
# Compounds with GIPRCNT values below 10 were considered active. Activity score was based on GIPRCNT using the following formula: […]
# Score is 0 for GIPRCNT values of 100 or above, 50 for GIPRCNT values of 0, and 100 for GIPRCNT values of -100.
row,Compound,growth
1,O=Cc1cncc(-c2ccc3ncnc(N4CCc5cc(F)c(Cl)cc54)c3c2)c1,1.77% (active)
2,CC[C@]12C=CCN3CC[C@@]4(c5ccc(OC)cc5N(C)[C@H]4[C@@](O)(C(=O)OC)[C@@H]1OC(=O)CCC[P+](c1ccc(OC)cc1)(c1ccc(OC)cc1)c1ccc(OC)cc1)[C@@H]32,-83% (active)
3,Cc1nc2sccn2c1-c1nnc(SCc2ccccc2)o1,74.2%
4,COC(=O)c1c(C(=O)OC)c2c3ccccc3c3ccccc3n2c1C(=O)C(C)(C)C,73%
5,COc1ccc(/C=C/c2nc3ccccc3n3c(-c4cccc([N+](=O)[O-])c4)nnc23)cc1,-64.5% (active)
6,O=c1[nH]c2ccccc2cc1CSc1ccccc1Nc1nccc(-c2ccc3c(c2)OCO3)n1,69.2%
7,Nc1nn2c(-c3cc4cc(Br)ccc4oc3=O)ccnc2c1N=Nc1ccc(S(N)(=O)=O)cc1,71.4%
8,Cn1cc(-c2cc(N)n3nc(-c4c[nH]c5ccc(Cl)cc45)cc3n2)c2cc(Br)cnc21,-59.8% (active)
9,COc1cc(/C=N/NC(=O)c2ccc(OCc3nc4ccc(Cl)cc4[nH]3)cc2)cc(OC)c1OC,18.3%
10,CS(=O)(=O)Nc1cncc(-c2ccc3ncnc(NCc4ccccc4)c3c2)c1,9.82% (active)
11,CN1CCN(c2ccc3c4c(cccc24)C(=O)N(c2cccc(-c4nn(-c5ccccc5)cc4-c4nc5ccccc5s4)c2)C3=O)CC1,5.13% (active)
12,Nc1nnc(-c2cncc(Br)c2)c(-c2c[nH]c3ccc(Cl)cc23)n1,75.1%
13,Nc1nn2c(-c3cc4cc(Br)ccc4oc3=O)ccnc2c1N=Nc1ccc(Br)cc1,39.5%
14,COc1ccc(N=Nc2c(N)nn3c(N)c(C#N)c(-c4ccccc4)nc23)cc1,14.5%
15,CC1=C(C(=O)Nc2ccccc2)C(c2cccc(Cl)c2Cl)n2c(nc3ccccc32)N1 (stereo not given),24.6%
16,O=C(N/N=C/c1ccoc1)c1[nH]c2ccc(Br)cc2c1-c1ccccc1,-70.3% (active)
17,CS(=O)(=O)Nc1cc(-c2ccc3ncnc(Nc4ccc(OCc5cccnc5)c(Cl)c4)c3c2)cnc1Cl,-8.39% (active)
18,COC(=O)c1c(C(=O)OC)c2ccc3c4ccccc4ccc3n2c1C(=O)C(C)Br (stereo not given),6.04% (active)
19,Cc1cnc2ccc(Oc3ccccc3-c3ccccc3)nn12,93%
20,CC(=O)Nc1cccc(-n2c(COc3ccc(Br)cc3)nc3ccccc32)c1,82.3% and 97.2%

row,Compound,growth
1,CC1=C(C(=O)Nc2ccccc2)C(c2cccc3ccccc23)n2c(nc3ccccc32)N1 (stereo not given),38.5%
2,O=C1CCC(N2C(=O)c3cccc(NCCOCCOCCOCCC(=O)NCCCC(=O)NC(c4ccc5c(c4)OCO5)c4cc(Cl)c5cccnc5c4O)c3C2=O)C(=O)C1 (stereo not given),10.9%
3,N/C(=N\c1nc2ccc([N+](=O)[O-])cc2s1)NC(=O)Nc1ccccc1Cl,36.5%
4,Cc1ccccc1Nc1nnc(-c2c[nH]c3ccccc23)o1,21.8%
5,CCOC(=O)c1ccc(NC(=S)NC(=O)c2cccc(NC(=O)c3ccc(C)cc3)c2)cc1,64.2%
6,CCCn1c(NC(=O)c2cccc(C(N)=O)c2)nc2ccc(CN3CCCCC3)cc21,75.6%
7,Cc1ccc(-c2cc(-c3ccccc3)[nH]c(=O)c2C#N)cc1,75.1%
8,COc1ccccc1NC(=O)N/N=C/c1c[nH]c2ccccc12,6.55% (active)
9,COc1ccc(SC2c3cc(OC)ccc3Oc3nc(N)c(C#N)c(N)c32)cc1 (stereo not given),49.2%
10,Cn1cc(-c2cc(N)n3nc(-c4c[nH]c5ccccc45)cc3n2)c2cc(F)ccc21,-7.62% (active)
11,CCc1ccccc1NC(=O)N/C(N)=N/c1nc2ccccc2s1,11%
12,COc1ccc(N=Nc2c(N)nn3c(-c4ccc(F)cc4)ccnc23)cc1,55.4%
13,C=CC(=O)Nc1ccc(C(=O)/C=C/c2ccc(N(C)C)cc2)c(O)c1,10.7%
14,CCOc1ccccc1[C@H]1C(C(=O)c2ccc(Cl)cc2)C2(N[C@@H]1c1ccccc1)C(=O)Nc1ccccc12 (stereo not given in full),-9.52% (active)
15,O=C(/C=C1\C(=O)N(Cc2ccccc2)c2ccccc21)c1cc2ccccc2oc1=O,29.8%
16,Cn1cc(-c2cc(N)n3nc(-c4c[nH]c5ccc(F)cc45)cc3n2)c2cccnc21,-53.8% (active)
17,Cn1cc(Nc2ncnc(-c3ccc(N4CCCC4)c(C#N)c3)n2)cn1,66.5%
18,CN1CCN(C(=O)CCN(C(=O)Oc2cc3c(c4ccccc24)[C@H](CCl)CN3C(=O)c2cc3cc(OCCCN4CCC4)ccc3[nH]2)[C@H]2CCSSC2)CC1,-67.4% (active)
19,O=C(NN1C(=O)/C(=C/C=C/c2ccc([N+](=O)[O-])o2)SC1=S)c1ccc([N+](=O)[O-])cc1,-61.4% (active)
20,O=C(c1cc2cc(OCCCN3CCC3)ccc2[nH]1)N1C[C@@H](CCl)c2c1cc(OCc1ccccc1)c1ccccc21,-9.07% (active)
